Screening results as filed in PubChem BioAssay.
Only some compounds are listed: those with a hit (about 4.7% of all), similar ones and a draw of the others.
S2 tox = viability counter-screen for ATXN expression inhibitors | S2 cells (HEK-293 line with an ATXN2-luciferase reporter) viability, CellTiter-Fluor protease fluorescence, 24 h | Potency, µM (titrated, usually from 56.7 µM), most hits filed as cytotoxic | AID 651635 | 0.49% of 400,000 active; note: potency is the fitted concentration of half-maximal effect; nearly all actives have a fitted effect of over 40% in size
D3 ag = activates the human D3 dopamine receptor | 0.58% of 410,000 active | D3R DiscoveRx beta-arrestin cells, luminescence, 90 min | P35462 | max activation, %; in the data active = max activation above about 30%; note: 0% is about no effect
Target sequence (P35462 whole entry, looked up): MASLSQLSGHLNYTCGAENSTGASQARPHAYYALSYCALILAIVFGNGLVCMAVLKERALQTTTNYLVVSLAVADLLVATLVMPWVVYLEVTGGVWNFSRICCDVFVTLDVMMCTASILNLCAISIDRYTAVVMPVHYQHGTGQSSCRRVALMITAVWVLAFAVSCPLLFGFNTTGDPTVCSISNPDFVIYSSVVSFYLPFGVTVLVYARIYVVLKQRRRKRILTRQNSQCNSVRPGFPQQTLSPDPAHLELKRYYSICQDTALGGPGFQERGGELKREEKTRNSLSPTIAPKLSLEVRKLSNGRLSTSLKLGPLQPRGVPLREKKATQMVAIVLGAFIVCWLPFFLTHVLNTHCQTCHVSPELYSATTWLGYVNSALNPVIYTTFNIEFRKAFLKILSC
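Cells at 1500/well, incubated overnight, then treated with pinned compounds (dopamine as control) for 90 min at 37 degrees C. DiscoveRx reagent added for 30 - 60 minutes at room temperature; luminescence read.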
HepG2 tox = kills HepG2 cells in TGF-b inhibitor counter-screen; AID 588856; HepG2 CAGA-GFP viability, ATP luminescence, 18 h; Potency, µM (top dose mostly 46.1 µM), without a hit: at the top dose activity change, negative = cytotoxicity, most hits filed as cytotoxic; 0.76% of 410,000 active; note: potency is the fitted concentration of half-maximal effect
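CellTiter-Glo luminescence gave cytotoxicity after 18 hours at 37 degrees C. The cells were HepG2 CAGA-GFP in 1% FBS DMEM, stimulated with 500 pg/mL TGF-beta after compound addition. %Activity was normalised to no-cell wells (complete cell-killing) and DMSO (no toxicity), and curves were fitted and classified.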
ATXN2 expr inh = inhibitors of ATXN2 expression. HEK-293 ATXN2-luciferase reporter, luminescence, 24 h. Potency, µM (series often up to 57 µM), without a hit: at the top dose activity change, negative = inhibition, usual class: inhibitors. 0.72% of 360,000 active. AID 1745845; note: potency is the fitted concentration of half-maximal effect; % is set by controls: 0 for no effect and ±100 for the full control effect; nearly all actives have a fitted effect of over 55% in size
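qHTS (up to 57 uM final) was run with 24 h compound exposure of reporter cells at 37 °C. Each well was multiplexed: SteadyGlo luminescence measured ATXN2-luciferase expression after a fluorogenic Gly-Phe-AFC viability readout (25 uM final).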
TGFb inhibitor = blocks TGF-b signaling. HepG2 CAGA-GFP TGF-b/SMAD3 reporter, GFP fluorescence, 18 h; TGF-beta stimulated, 500 pg/mL final. AID 588855. Potency, µM (top dose mostly 46.1 µM), for inactives: at the top dose activity, negative = inhibition, most hits filed as inhibitors. 1.2% of 410,000 active; note: potency is the fitted concentration of half-maximal effect; % is set by controls: 0 for no effect and ±100 for the full control effect; nearly all actives have a fitted effect of over 65% in size
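Read-out: total well GFP (ex488/em500-530) summed from mean per-cell fluorescence. Cells: HEPG2 CAGA-GFP, 1% FBS DMEM, 18 h at 37 degrees C with 500 pg/mL final TGF-beta. Unstimulated wells served as the full-inhibition control; stimulated DMSO wells = 0%.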
DRD3 antagonist = blocks the human D3 dopamine receptor; D3R cells, DiscoveRx beta-arrestin luminescence, antagonist mode; stronger effect = lower value; max response, negative = inhibition, %; 2.5% of 360,000 active; AID 652054; in the data active = max response below about -50%; inconclusive = no clear call, values can overlap the other calls; note: % is set by controls: 0 for no effect and ±100 for the full control effect
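Cells plated overnight at 1500 cells/well, then exposed to library compounds with dopamine controls for 90 minutes at 37 degrees C. DiscoveRx reagent added for 30–60 minutes at room temperature; luminescence read, quantitative HTS format.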
Active calls of the source: *; i = inactive; ? = inconclusive; · = no result given. Unless noted, calls come from the whole dose curve; as a rule, active = well fitted curve in the direction sought with a large enough effect; inconclusive = small, poorly fitted or top-dose-only effect, or another doubt; inactive = no such curve, though single readings can be large; an effect the other way counts as inactive or inconclusive.

SMILES	S2 tox	D3 ag	HepG2 tox	ATXN2 expr inh	TGFb inhibitor	DRD3 antagonist
COc1cc2c(cc1NC(=O)CCC(=O)O)oc1ccccc12	i	-3	-1%	2%	1%	13
CCN(CC)S(=O)(=O)c1ccc(Cl)c(C(=O)OC2CC(C)OC2=O)c1 (configuration not stated)	i	32*	12%	0%	1%	12
CC(=O)N[C@@H](CC(=O)N[C@@H](CCC(=O)O)C(=O)O)C(=O)O	·	-6	·	·	·	·
COc1ccccc1NC(=O)Nc1nc(C(N)CCc2ccccc2)cs1 (configuration not stated)	?	-17	10µM*	?	11µM*	-96*
Cc1oc2ccc(O)c(CN3CCN(C)CC3)c2c1C(=O)Nc1cccc(Cl)c1C	i	-13	-4%	-9%	-11%	·
C=C1NN(CC2CC2)C(=O)N1c1ccc(OCc2ccccc2)cc1	·	·	-34%	·	-2%	·
CC(Sc1nc2c(c(=O)[nH]1)CCCC2)C(=O)Nc1cc(C(F)(F)F)ccc1Cl (configuration not stated)	i	6	-1%	-5%	14%	·
O=C(NCc1ccccc1)c1ccc2c(=O)n(CCCN3CCCC3=O)c(=S)[nH]c2c1	i	2	-10%	-1%	0%	-52*
OC(COCc1cccs1)CN1CCN(c2ccccn2)CC1 (configuration not stated)	i	57*	-26%	-6%	3%	-25
COc1cccc(/C=N/NC(=O)Cn2nc(C)c([N+](=O)[O-])c2C)c1O	?	-2	-33%	16µM*	-6%	-13
CC1(C)CC[C@]2(C(=O)n3ccnc3)CC[C@]3(C)[C@H](C(=O)C=C4[C@@]5(C)C=C(C#N)C(=O)C(C)(C)[C@@H]5CC[C@]43C)[C@@H]2C1	3.8µM*	-2	-97%	3.4µM*	?	?
COc1cccc(C(NC(C)=O)c2nc(-c3cnn(C)c3)cs2)c1 (configuration not stated)	i	8	8%	2%	-3%	21
CC(=O)NC1=CC(=O)c2nonc2C1=O	·	·	-96%	·	?	·
CCCCC(=O)NC(c1cccc([N+](=O)[O-])c1)c1c(OC(C)=O)ccc2ccccc12 (configuration not stated)	?	2	-35%	?	?	-9
O=C(Nc1nc2ccccc2s1)c1cnccn1	i	-7	-35%	-24%	-5%	9
CCOc1c2ccc(C(=O)N[C@H](C)C3CCCCC3)cc2nn1CC	i	-9	-28%	-6%	-2%	-82*
CCC(CO)Oc1cc(NCc2ccccc2)c2ncn(C(C)C)c2c1 (configuration not stated)	?	37*	-28%	-22%	?	5
Cc1ccc(Nc2sc(C(=O)c3ccccc3)c(N)c2C(=O)Nc2ccc(Cl)cc2)cc1	?	4	-34%	?	?	·
CCn1nnc2cc(C(=O)Nc3ccc(C)c(Cl)c3)ccc21	i	-15	-22%	27%	-23%	·
CCOC(=O)N1CCc2c(sc3nc(SC(C)C)n(N)c(=O)c23)C1	i	31*	-21%	-28%	0%	0
CC(=C\c1ccccc1)/C=C1/SC(=S)N(CCCC(=O)O)C1=O	i	6	-22%	?	2%	9
CCCOc1ccc(NC(=O)CC2C(=O)N(c3ccc(C)cc3)C(=O)N2C2CCCC2)cc1 (configuration not stated)	?	-24	-22%	12%	?	·
O=C(Nc1ccncc1)c1cc2ccccc2cc1O	?	5	-14%	12%	13µM*	29
Clc1ccc(-c2cn3nc4c(nc3n2)CCCC4)cc1	·	-4	-1%	14µM*	5%	-3
Cn1ccc2c(N(Cc3ccccc3)Cc3ccccc3)cc3c(c21)C1CCC3O1 (configuration not stated)	i	-4	1%	11%	10µM*	7
SMILES	S2 tox	D3 ag	HepG2 tox	ATXN2 expr inh	TGFb inhibitor	DRD3 antagonist
OC(c1cccc(F)c1)c1ncc(-c2ccc(Oc3ccccc3)cc2)[nH]1 (configuration not stated)	?	5	-74%	-23%	?	35
O=C(c1cc(F)ccc1F)C1CCCN(Cc2cccn2-c2ccccn2)C1 (configuration not stated)	?	-21	-29%	·	-19%	-20
CCN=c1scc(-c2cccs2)n1/N=C/c1cc(OC)ccc1O	i	10	-43%	24%	13µM*	8
Cc1cnc2c(C)cccc2c1/C=C/c1ccc(N(C)C)cc1	·	·	-32%	·	?	·
O=C1OC2(c3ccccc31)c1cc(Br)c(O)c(Br)c1Oc1c2cc(Br)c(O)c1Br	i	1	·	-2%	·	·
CCCOc1cccc(NC(=O)c2c(-c3ccccc3Cl)noc2C)c1	i	4	-1%	-16%	8%	·
Cc1ccc(OCc2ccc(-c3nc(C#N)c(NCc4ccccc4Cl)o3)o2)cc1	20µM*	-1	-62%	?	?	·
Nc1nc(NC(=O)c2cccc(S(=O)(=O)N3CCCCCC3)c2)nc(-c2ccccc2)n1	i	34*	-52%	-17%	-21%	-18
CN(C)CCCN(C(=O)c1ccco1)c1nc2cc3c(cc2s1)OCO3	i	-3	-30%	14µM*	-19%	-15
CCCN1CCC(=O)N(CCSc2ccc(Br)cc2)CC1	·	·	-29%	·	-17%	·
CCc1ccc(C(=O)CN(C#N)c2nc(C)cc(C)n2)cc1	?	3	11µM*	-29%	?	2
O=C(c1cc(C2CCCCN2C(=O)CCCc2ccccc2)on1)N1CCOCC1 (configuration not stated)	i	-7	-7%	-4%	-7%	-51*
COc1ccc(-n2c(=O)c3c4c(sc3n(Cc3ccccc3)c2=O)CN(C(C)=O)CC4)cc1OC	i	-3	-10%	-15%	0%	·
COc1ccc2c(c1)CCc1cnc(-n3ncc(C(=O)N4CCN(CCO)CC4)c3C3CC3)nc1-2	i	·	·	·	·	·
O=c1c2cc(F)ccc2sn1-c1ccccc1	13µM*	-17	-94%	?	11µM*	-12
Cc1ccc(-n2ncc(C(=O)N3CCN(c4cccc(C)c4C)CC3)c2C2CCNCC2)c(C)c1	i	3	-83%	-21%	?	·
COC(=O)c1[nH]c2ccc(C)cc2c1NC(=O)CN1CCN(c2ccccc2)CC1	i	36*	-20%	185%	-8%	67
Clc1ccc(-c2ccc(CN3CCCCC3)o2)cc1	i	-6	-22%	·	-5%	-106*
